Measured values reported in PubChem BioAssay.
Calls of active or inactive are those of the source. Unless noted, the rule behind the calls is not given here.

Assays:
[1] = system: Wnt5a (protein binding on small-molecule microarray); assay: Wnt5a binders on small-molecule microarray, primary screen, biophysical, 635/667 nm fluorescence (AID 1142); conditions: 635 nm fluorescence, higher = more signal;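 note: fluorescence read at 667 nm with signal to noise per printed feature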
[2] = cell viability in Huh7 cells, primary screen, cytotoxicity control for HCV replication inhibitor project, CellTiter-Glo luminescence, basal, 48 h (AID 1143); conditions: Huh7 HCV replicon, higher = more signal, called active from +8 up or from −8 down;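 note: Huh7 hepatoma cells carrying a hepatitis C replication reporter with no stimulus; test concentration not given here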
[3] = P. aeruginosa biofilm formation inhibitors, primary screen, PAO1 strain, BacTiter-Glo luminescence, LB-PBS (AID 1144); conditions: 12 h, higher = more signal
[4] = CREB reporter modulators without forskolin, primary screen, cell-based, PC12, CRE-LacZ reporter, unstimulated (AID 1145); conditions: no forskolin, luminescence, 4.5 h, higher = more signal, called active from +8 up or from −8 down
[5] = CREB reporter modulators under forskolin, primary screen, cell-based, PC12, CRE-LacZ reporter, forskolin-stimulated (AID 1146); conditions: luminescence, 4.5 h, higher = more signal, called active from +8 up or from −8 down;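 note: PC12 cells with 6xCRE LacZ reporter stimulated by forskolin 10 µM; beta-galactosidase reporter signal reflecting CREB driven transcription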
[6] = target: Streptavidin (Streptomyces avidinii) (UniProt P22629); assay: streptavidin binders on small-molecule microarray, primary screen, artefact control for SMM compound annotation, biophysical, 635/667 nm fluorescence (AID 1147); conditions: streptavidin binding, higher = more signal;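 note: signal reflects streptavidin binding to arrayed compounds as a control protein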
Sequence of Streptavidin (Streptomyces avidinii) (P22629 whole entry, looked up): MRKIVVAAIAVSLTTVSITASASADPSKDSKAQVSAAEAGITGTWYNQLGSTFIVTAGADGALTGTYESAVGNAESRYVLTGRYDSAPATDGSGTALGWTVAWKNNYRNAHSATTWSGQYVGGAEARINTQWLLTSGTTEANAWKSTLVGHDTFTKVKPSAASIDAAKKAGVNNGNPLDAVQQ

[7] = small-molecule binders of probe aInhba, primary screen, biochemical, small-molecule microarray, 635/667 nm fluorescence (AID 1148); conditions: higher = more signal;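 note: score merges 667nm spot fluorescence with signal-to-noise for antibody binding to printed compounds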
[8] = target: Torsin-1A (Homo sapiens) (UniProt O14656); assay: torsin A binders from cell lysate, primary screen, small-molecule microarray, wild-type, 635/667 nm (AID 1149); conditions: COS7 hTOR1A-WT lysate, 635 nm fluorescence, higher = more signal
Sequence of Torsin-1A (Homo sapiens) (O14656 whole entry, looked up): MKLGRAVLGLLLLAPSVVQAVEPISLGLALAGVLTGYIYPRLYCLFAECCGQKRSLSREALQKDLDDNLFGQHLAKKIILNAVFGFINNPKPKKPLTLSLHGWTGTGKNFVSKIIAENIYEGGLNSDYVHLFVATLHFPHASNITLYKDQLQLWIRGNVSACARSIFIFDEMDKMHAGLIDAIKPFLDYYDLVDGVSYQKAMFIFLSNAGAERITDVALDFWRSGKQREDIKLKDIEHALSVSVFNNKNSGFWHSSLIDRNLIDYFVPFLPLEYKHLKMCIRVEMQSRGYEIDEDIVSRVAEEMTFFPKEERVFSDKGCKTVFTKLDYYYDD

[9] = target: Torsin-1A (Homo sapiens) (UniProt O14656); assay: small-molecule binders of mutant TOR1A in lysate, primary screen, cell lysate, small-molecule microarray, COS7 lysate, 635/667 nm fluorescence (AID 1150); conditions: COS7 hTOR1A mutant lysate, 635 nm fluorescence, higher = more signal;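 note: score pools 667 nm emission and signal to noise measuring lysate protein binding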
[10] = system: Sonic hedgehog protein (Shh); assay: small-molecule binders of Shh protein, primary screen, biochemical, small-molecule microarray, 635/667 nm fluorescence (AID 1151); conditions: small-molecule microarray binding, 635 nm fluorescence; higher = more signal;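 note: Shh protein binding to compounds spotted on small-molecule microarray slides; score combines spot fluorescence intensity with signal-to-noise across triplicate slides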
[11] = E. coli DRC41 culture turbidity changes, primary screen, E. coli filamentation inducer project, strain DRC41, OD650, 48 h (AID 1152);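 note: E. coli MC1000 strain DRC41 lacking acrAB efflux pump and sulA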; conditions: E. coli DRC41 (acrAB sulA), higher = more signal, called active from +8 up or from −8 down
[12] = small-molecule binders of probe aLefty1, primary screen, biochemical, small-molecule microarray, 635/667 nm fluorescence (AID 1153); conditions: higher = more signal;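 note: score merges spot fluorescence with signal-to-noise ratio from the scanned slide images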
[13] = PSAC antagonists in infected red cells, primary screen, cell-based, P. falciparum Indochina, OD700, 1 h (AID 1154); conditions: P. falciparum Indochina infected RBC osmotic lysis, higher = more signal, called active from +8 up or from −8 down
[14] = PSAC antagonists in infected red cells, primary screen, cell-based, P. falciparum Indochina, OD700, 2 h (AID 1155);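 note: lysis reports solute entry through the parasite surface anion channel PSAC; channel blockers reduce lysis of infected cells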; conditions: P. falciparum Indochina infected erythrocytes, osmotic lysis OD700; higher = more signal, called active from +8 up or from −8 down
[15] = osmotic lysis modulators in infected erythrocytes, primary screen, PSAC antagonist project, cell-based, P. falciparum Indochina, OD700, 3 h (AID 1156); conditions: higher = more signal, called active from +8 up or from −8 down
[16] = PSAC antagonists in infected red cells, primary screen, cell-based, P. falciparum Indochina, OD700, 18 h (AID 1157); conditions: P. falciparum Indochina infected erythrocytes, osmotic lysis OD700, 18 h; higher = more signal, called active from +8 up or from −8 down
[17] = modulators of S6 phosphorylation in cells, primary screen, cell-based, A549, cytoblot, luminescence, serum-stimulated (AID 1158); conditions: A549 phospho-S6 cytoblot, 5 h, higher = more signal;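 note: serum-stimulated A549 lung adenocarcinoma cells; signal is phosphorylated S6 detected by cytoblot immunostaining with HRP secondary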
[18] = target: NADPH oxidase 2 (Homo sapiens) (UniProt P04839); assay: NOX2-dependent H2O2 signal modulators, primary screen, NOX inhibitor project, cell-based, HEK293-NOX2, PMA-stimulated, Amplex Red fluorescence (AID 1159); conditions: 45 min, higher = more signal, called active from +8 up or from −8 down; note: test concentration not given here
Sequence of NADPH oxidase 2 (Homo sapiens) (P04839 whole entry, looked up): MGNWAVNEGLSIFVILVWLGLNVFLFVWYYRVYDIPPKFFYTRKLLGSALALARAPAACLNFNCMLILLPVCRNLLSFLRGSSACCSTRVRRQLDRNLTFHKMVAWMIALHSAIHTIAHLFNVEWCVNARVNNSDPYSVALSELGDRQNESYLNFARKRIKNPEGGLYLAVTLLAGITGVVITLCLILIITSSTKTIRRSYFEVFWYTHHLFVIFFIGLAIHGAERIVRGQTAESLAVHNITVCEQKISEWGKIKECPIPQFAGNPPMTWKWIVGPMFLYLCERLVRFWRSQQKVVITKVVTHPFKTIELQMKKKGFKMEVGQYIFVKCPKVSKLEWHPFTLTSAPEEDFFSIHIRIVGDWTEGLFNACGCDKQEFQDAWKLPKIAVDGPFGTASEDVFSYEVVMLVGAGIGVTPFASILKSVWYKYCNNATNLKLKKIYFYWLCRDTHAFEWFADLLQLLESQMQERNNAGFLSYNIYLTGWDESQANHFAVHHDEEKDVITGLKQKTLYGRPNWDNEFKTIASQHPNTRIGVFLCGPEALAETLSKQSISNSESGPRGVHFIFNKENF

[19] = target: NADPH oxidase 4 (Homo sapiens) (UniProt Q9NPH5); assay: NOX4-dependent H2O2 signal modulators, primary screen, NOX inhibitor project, cell-based, HEK293-NOX4, tetracycline-induced, Amplex Red fluorescence (AID 1160); conditions: 45 min, higher = more signal, called active from +8 up or from −8 down
Sequence of NADPH oxidase 4 (Homo sapiens) (Q9NPH5 whole entry, looked up): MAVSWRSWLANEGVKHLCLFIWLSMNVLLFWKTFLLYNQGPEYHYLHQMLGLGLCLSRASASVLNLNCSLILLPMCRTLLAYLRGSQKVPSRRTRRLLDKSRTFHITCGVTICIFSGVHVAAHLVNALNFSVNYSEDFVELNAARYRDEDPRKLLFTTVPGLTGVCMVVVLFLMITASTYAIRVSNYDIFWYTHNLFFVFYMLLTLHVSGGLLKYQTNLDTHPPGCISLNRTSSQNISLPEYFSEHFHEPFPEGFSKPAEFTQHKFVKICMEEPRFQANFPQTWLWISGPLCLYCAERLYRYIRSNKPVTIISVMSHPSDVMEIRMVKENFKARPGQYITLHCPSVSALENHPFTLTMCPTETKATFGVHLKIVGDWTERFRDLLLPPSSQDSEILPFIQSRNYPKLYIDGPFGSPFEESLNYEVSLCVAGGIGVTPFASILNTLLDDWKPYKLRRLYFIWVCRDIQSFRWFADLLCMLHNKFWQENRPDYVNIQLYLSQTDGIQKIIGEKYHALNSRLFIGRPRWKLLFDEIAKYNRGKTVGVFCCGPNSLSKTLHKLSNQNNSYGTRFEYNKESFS

[20] = target: NADPH oxidase 5 (Homo sapiens) (UniProt Q96PH1); assay: NOX5-dependent H2O2 signal modulators, primary screen, NOX inhibitor project, cell-based, HEK293-NOX5, Amplex Red fluorescence (AID 1161); conditions: HEK293-NOX5, ionomycin, 45 min, higher = more signal
Sequence of NADPH oxidase 5 (Homo sapiens) (Q96PH1 whole entry, looked up): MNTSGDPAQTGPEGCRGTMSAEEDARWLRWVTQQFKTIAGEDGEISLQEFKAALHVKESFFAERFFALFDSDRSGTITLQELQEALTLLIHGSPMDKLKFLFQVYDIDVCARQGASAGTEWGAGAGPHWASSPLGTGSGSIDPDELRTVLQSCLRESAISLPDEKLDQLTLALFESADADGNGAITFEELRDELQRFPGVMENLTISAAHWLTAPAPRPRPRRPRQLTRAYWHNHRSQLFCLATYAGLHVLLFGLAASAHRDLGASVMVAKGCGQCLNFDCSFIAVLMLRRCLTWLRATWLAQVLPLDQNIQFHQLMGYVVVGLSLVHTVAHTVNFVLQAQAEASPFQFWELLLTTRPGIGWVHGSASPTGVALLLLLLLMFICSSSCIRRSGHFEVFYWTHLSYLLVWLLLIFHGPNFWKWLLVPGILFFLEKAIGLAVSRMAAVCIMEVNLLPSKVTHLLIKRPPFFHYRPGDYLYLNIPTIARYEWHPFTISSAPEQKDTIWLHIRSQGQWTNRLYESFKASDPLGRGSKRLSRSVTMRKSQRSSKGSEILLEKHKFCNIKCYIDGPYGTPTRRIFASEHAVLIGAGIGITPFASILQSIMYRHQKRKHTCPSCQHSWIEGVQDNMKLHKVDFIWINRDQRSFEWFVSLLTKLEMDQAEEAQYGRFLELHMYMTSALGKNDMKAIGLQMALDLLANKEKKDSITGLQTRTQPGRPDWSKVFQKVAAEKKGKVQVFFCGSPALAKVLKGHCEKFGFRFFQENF

SMILES	composite z-score [1]	z-score [2]	z-score [3]	z-score [4]	z-score [5]	composite z-score [6]	composite z-score [7]	composite z-score [8]	composite z-score [9]	composite z-score [10]	z-score [11]	composite z-score [12]	z-score [13]	z-score [14]	z-score [15]	z-score [16]	z-score [17]	z-score [18]	z-score [19]	z-score [20]
COc1cc2c(cc1OC)CN(C(=O)[C@@H]1[C@H]3C(=O)O[C@H](c4ccccc4)[C@H](c4ccccc4)N3[C@H](c3ccc(O)cc3)[C@@]13C(=O)Nc1ccc(C#CCNC(N)=O)cc13)CC2	0.147	0.311 (inactive)	0.347 (inactive)	0.182 (inactive)	0.445 (inactive)	0.239	-0.101	-0.0899	-0.0351	0.946	0.108 (inactive)	0.231	1.1 (inactive)	0.218 (inactive)	-0.83 (inactive)	-0.0717 (inactive)	-0.419	0.842 (inactive)	0.157 (inactive)	0.432
O=C1O[C@@H](c2ccccc2)[C@@H](c2ccccc2)N2[C@@H](c3ccc(O)cc3)[C@]3(C(=O)Nc4ccc(C#CC5(O)CCCCCC5)cc43)[C@@H](C(=O)N3CCN(c4ncccn4)CC3)[C@H]12	0.149	-1.37 (inactive)	-0.775 (inactive)	-0.231 (inactive)	0.204 (inactive)	0.849	-0.144	1.42	0.743	0.358	1.36 (inactive)	0.214	0.0075 (inactive)	-0.443 (inactive)	-5.11 (inactive)	-0.195 (inactive)	-0.181	1.07 (inactive)	0.74 (inactive)	0.443
COC(=O)[C@]1(Cc2ccccc2CN=[N+]=[N-])N=C(c2ccc(OCCCO)cc2)O[C@@H]1c1ccccc1	-0.311	-4.69 (inactive)	0.211 (inactive)	4.85 (inactive)	0.56 (inactive)	-1.05	-0.0407	-2.51	-1.33	-1.19	-0.453 (inactive)	0.14	27.8 (active)	26.4 (active)	-0.232 (inactive)	6.71 (inactive)	0.008	-2.2 (inactive)	-1.59 (inactive)	-2.6
NC(=O)NCC#Cc1ccc2c(c1)[C@]1(C(=O)N2)[C@H](c2ccc(O)cc2)N2[C@H](c3ccccc3)[C@H](c3ccccc3)OC(=O)[C@H]2[C@@H]1C(=O)NC[C@H](O)c1ccccc1	-0.579	-0.383 (inactive)	0.502 (inactive)	0.48 (inactive)	-0.334 (inactive)	-1.85	-0.239	-1.19	-1	-1.22	0.578 (inactive)	-0.316	-0.0501 (inactive)	0.647 (inactive)	0.223 (inactive)	0.363 (inactive)	-0.328	0.251 (inactive)	-0.258 (inactive)	-0.0927
CCCN1C(=O)[C@@H]2Cc3c([nH]c4ccccc34)[C@@H](c3cccc(O)c3)N2C1=O	-0.0436	0.792 (inactive)	-0.23 (inactive)	-0.374 (inactive)	-0.0707 (inactive)	-0.294	-0.024	0.288	0.193	0.216	-0.524 (inactive)	0.0742	-0.578 (inactive)	-0.108 (inactive)	-0.539 (inactive)	-0.114 (inactive)	0.257	-0.904 (inactive)	-1.02 (inactive)	-0.413
COc1ccc([Si](C)(C)[C@@H]2[C@@H](CC(=O)N(CCO)Cc3ccccc3)O[C@]3(C(=O)N(Cc4ccc(N5CCOC5=O)cc4)c4ccccc43)[C@H]2C)cc1	0.0838	-5.01 (inactive)	0.0675 (inactive)	7.59 (inactive)	0.331 (inactive)	0.601	0.027	0.436	0.0783	1.95	-1.02 (inactive)	-0.0891	8.87 (active)	1.62 (inactive)	-0.248 (inactive)	0.821 (inactive)	-0.16	0.566 (inactive)	1.18 (inactive)	3.4
CCCC=C(CCC)[C@@H](NS(=O)(=O)CC)c1ccccc1	0.356	-2.11 (inactive)	0.932 (inactive)	0.59 (inactive)	1.16 (inactive)	1.08	0.279	0.252	0.0756	-0.324	-1.84 (inactive)	0.443	0.19 (inactive)	-0.0273 (inactive)	-1.28 (inactive)	0.716 (inactive)	-0.259	-1.32 (inactive)	-2.4 (inactive)	2.02
CN1C(=O)C2C=CC(C(O)c3cccc4ccccc34)N(NC(=O)OC(C)(C)C)C2C1=O (stereo not given)	0.611	0.227 (inactive)	0.489 (inactive)	1 (inactive)	0.6 (inactive)	1.51	0.723	0.104	1.41	-0.271	-0.622 (inactive)	0.966	1.15 (inactive)	0.564 (inactive)	0.0094 (inactive)	0.877 (inactive)	-1.22	-0.492 (inactive)	-3.85 (inactive)	0.409
O=[N+]([O-])c1ccc(C[n+]2ccc(-c3ccc(CO)cc3)cc2)o1	-0.0922	-1.13 (inactive)	-0.42 (inactive)	-0.464 (inactive)	0.239 (inactive)	0.85	0.0816	-0.078	0.0063	1.44	-1.32 (inactive)	-0.0764	1.34 (inactive)	0.199 (inactive)	0.495 (inactive)	-0.139 (inactive)	-0.103	0.0654 (inactive)	-0.765 (inactive)	-3.73
